Test results reported in PubChem BioAssay (NCI).
This is part of a sample that, as a whole, favours compounds with a hit. Of some 79,000 tested, about 15% had one in any assay. No stated cut-off is given here; in the data, active means growth inhibition above about 70%; inactive means the rest.

How the values were obtained:
[1] = NCI Yeast Anticancer Drug Screen. Data for the rad50 strain (AID 155);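 further: 0% = growth of vehicle-only cultures of the same strain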; details: S. cerevisiae rad50 strain growth inhibition; at 50.0 µM; stronger effect = higher value
Summary of the method: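 Compounds were tested on a yeast strain with an engineered DNA damage repair alteration; the reported value is growth inhibition normalised to vehicle treatment.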

[2] = NCI Yeast Anticancer Drug Screen. Data for the mec2-1 strain (AID 157); details: S. cerevisiae mec2-1 strain, at 50.0 µM, stronger effect = higher value
Summary of the method: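 Cells of the genetically defined mec2-1 yeast strain are incubated with test compound. Inhibition of growth is calculated against vehicle-treated controls.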

[3] = NCI Yeast Anticancer Drug Screen. Data for the sgs1 mgt1 strain (AID 161);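 further: 0% = growth of cultures given vehicle only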; details: S. cerevisiae sgs1 mgt1 strain, at 50.0 µM, stronger effect = higher value
Summary of the method: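 Read-out: growth inhibition vs vehicle controls. Cells: mutant yeast strain deficient in DNA damage repair.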

[4] = NCI Yeast Anticancer Drug Screen. Data for the cln2 rad14 strain (AID 165);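 further: 0% = growth equal to vehicle treated cultures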; details: S. cerevisiae cln2 rad14 strain, at 50.0 µM, stronger effect = higher value
Summary of the method: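 The screen exposed genetically defined yeast (cln2 rad14) to test compounds and scored growth inhibition relative to vehicle-treated controls.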

[5] = NCI Yeast Anticancer Drug Screen. Data for the bub3 strain (AID 167); details: S. cerevisiae bub3 mutant strain, at 50.0 µM, stronger effect = higher value
Summary of the method: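 Growth of a checkpoint-deficient yeast mutant is measured after compound exposure. Values represent inhibition relative to vehicle.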

[6] = NCI Yeast Anticancer Drug Screen. Data for the mlh1 rad18 strain (AID 175); details: S. cerevisiae mlh1 rad18 strain growth inhibition; at 50.0 µM; stronger effect = higher value
Summary of the method: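 Compound-treated yeast growth, normalised to vehicle controls. Strain bears defined DNA repair mutations.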

Measured: growth inhibition

NC1NC(=O)C(CCCOc2ccc([N+](=O)[O-])cc2)C(c2ccccc2)N1 (stereo unspecified)
inactive: [1] 3.55% | [2] -11.8% | [3] 6.6% | [4] 2.35% | [5] 21.8% | [6] 10.4%

O=C(O)C1(C(=O)O)CCN(S(=O)(=O)c2ccccc2)CC1
inactive: [1] -4% | [2] -10.9% | [3] -39% | [4] -5.2% | [5] -9.85% | [6] -7%

COc1cc(/C(C#N)=C/c2ccccn2)c([N+](=O)[O-])cc1OC
inactive: [1] -7.9% | [2] -2% | [3] 6% | [4] -36.6% | [5] 4.5% | [6] -5.9%

O=C(Nc1cc(Cl)ccc1Cl)Oc1ccc(Cl)cc1C(=O)c1ccccc1
inactive: [1] -45% | [2] -10.4% | [3] -37.8% | [4] -16.8% | [5] -35.4% | [6] -56.9%

COC1=CCC2=C(CCO2)C1
inactive: [1] 5.3% | [2] 0.35% | [3] -6.9% | [4] -18.5% | [5] -7.1% | [6] 1.1%

O=C(O)C(CCOc1ccccc1)(CCc1ccccc1)C(=O)O
inactive: [1] 4.1% | [2] -10.8% | [3] 5.7% | [4] -58.5% | [5] -8.1% | [6] -13.4%

COC(=O)/C(=N/NC(C)(C)C)C(C(=O)C=C(C)C)C(=O)C(=O)Nc1ccc(Cl)cc1C (stereo unspecified)
inactive: [1] 2.2% | [2] -1.55% | [3] -11.2% | [4] -28.9% | [5] -0.7% | [6] 0.8%

COc1ccc(C(CC(=O)O)c2ccccc2)cc1 (stereo unspecified)
inactive: [1] -31.4% | [2] -42.6% | [3] -2.55% | [4] -14.4% | [5] -29.8% | [6] -28.6%

COC(=O)CC(C(C(=O)OC)C(=O)OC)N1C(=O)OC(c2ccccc2)C1c1ccccc1 (stereo unspecified)
inactive: [1] 7.75% | [2] -10.5% | [3] -2.95% | [4] 9.4% | [5] -18% | [6] 3.4%

COc1ccc2c(c1)CC/C(=C\c1ccccn1)C2=O
inactive: [1] 41.5% | [2] 33.5% | [3] 16.8% | [4] 24.4% | [5] 19.5% | [6] 14.4%

CCOC(=O)CC1(C)OCCO1
inactive: [1] 31.9% | [2] 11.4% | [3] 8.95% | [4] 21.8% | [5] 21.3% | [6] 28%

CC(C)(C#N)OC(=O)Nc1cccc(Cl)c1
inactive: [1] 5.55% | [2] -5.6% | [3] 3.75% | [4] -35.1% | [5] -30.6% | [6] -26.8%

Cc1cn(C2CC(O)C(CO)O2)c(=O)[nH]c1=S (stereo unspecified)
inactive: [1] 9.05% | [2] -7.25% | [3] -3.5% | [4] -37.3% | [5] 14.2% | [6] 13.2%

CC(C)CCc1n[nH]c(=O)n1/N=C\c1ccccc1
inactive: [1] -4.25% | [2] -9.35% | [3] -0.05% | [4] -10.6% | [5] 19.1% | [6] 26.6%

S=C(Cc1ccc2ccccc2c1)N1CCOCC1
inactive: [1] 29.4% | [2] 1.95% | [3] -2.1% | [4] 23.6% | [5] 30.4% | [6] 12.9%

NC(N)=NC(=O)c1ccc(N)cc1
inactive: [1] -13.6% | [2] -2.25% | [3] -0.1% | [4] -7.35% | [5] -3.4% | [6] 23.5%

Cc1cc(C)c(NC(=O)Nc2ccccc2F)cc1C
inactive: [1] 18.7% | [2] 19.6% | [3] 14.3% | [4] 24.7% | [5] 33.1% | [6] 8.85%

O=C(O)C(CS(=O)(=O)O)S(=O)(=O)O (stereo unspecified)
inactive: [1] -10.3% | [2] -18.2% | [3] -1.9% | [4] -7.15% | [5] 3.15% | [6] -10.5%

CCOC(=O)c1cnc2ccc(OC)cc2c1
inactive: [1] 0.7% | [2] 0.7% | [3] -6.35% | [4] -76.6% | [5] 35.5% | [6] 18.3%

C=C1C(=O)OC2C1CC(OC(C)=O)/C(C)=C/CCC1(C)OC21 (stereo unspecified)
inactive: [1] -4.5% | [2] -35.3% | [3] 6% | [4] -6.25% | [5] -27.6% | [6] -68.2%

O=C(CCCc1ccccc1)NO
inactive: [1] 14.7% | [2] 33.6% | [3] 17.5% | [4] 3.35% | [5] 10.8% | [6] 13.6%
